Compound activity deposited in PubChem by NMMLSC.
In the library only some 3.5% were active in any assay of this set; here they are far more common.
BoNT F protease: BoNT/F light chain protease inhibitors, primary screen, biochemical, flow cytometry, MLPCN library; Botulinum neurotoxin type F light chain protease (Clostridium botulinum); inhibition, % at 10 µM; actives 0.22% (n = 360,000); Multiplex microsphere protease cleavage assay; in the data active = inhibition above about 35%, passing the limit was not always enough; inconclusive = no clear call, values can overlap the other calls
BoNT-A LC inh2: BoNT/A light chain protease inhibitors, primary screen, biochemical, flow cytometry, MLPCN library; Botulinum neurotoxin type A light chain protease (Clostridium botulinum A str. ATCC 3502); multiplex microsphere protease substrate cleavage; inhibition, % at 10 µM; actives 0.17% (n = 360,000)
Anthrax LF prot: Bacillus anthracis LF protease inhibitors, primary screen, biochemical, multiplex microsphere, MLPCN library; Lethal factor (Bacillus anthracis), P15917; multiplex microsphere protease cleavage assay; inhibition, % at 10 µM; actives 0.12% (n = 360,000)
Bead autofluor: compound fluorescence in toxin protease inhibitor counterscreen. fluorescence intensity (no concentration beside the values). compound autofluorescence counterscreen, microsphere flow cytometry; hits give high values. AID 624483. actives 3.1% (n = 360,000); in the data active = fluorescence intensity above about 16000; inconclusive = no clear call, values can overlap the other calls
A number is an active result; i = inactive; ? = inconclusive; ! = a repeat was not active. Cut-off read from the data, not from the text of the source, unless noted: active = inhibition above about 30%; inconclusive = no clear call, values can overlap the other calls; inactive = below that.

SMILES	BoNT F protease	BoNT-A LC inh2	Anthrax LF prot	Bead autofluor
Cc1ccc(OCCSc2nnc(-c3cccs3)n2C)cc1	i	?	i	20327
Cc1nn(C)c(C)c1NS(=O)(=O)c1ccccc1Cl	i	i	i	i
NC(=O)Nc1ccc(C(=O)OCC(=O)c2c[nH]c3ccccc23)cc1	i	i	i	i
CCN(CC)C(=O)C1CCCN(Cc2ccc(OC)c(C)c2)C1 (stereo not drawn)	i	i	i	16141
CCN(CC)CCNC(=O)c1ccc(-n2c(C)cc3c2CCCC3=O)cc1	i	i	i	i
O=C1N(CN2CCC3(CC2)OCCO3)c2ccccc2C12OCCCO2	i	i	i	22108
O=C(Nc1cccc(Cl)c1)C1=Cc2cc(Cl)ccc2OC1	i	i	i	i
COC(=O)[C@H](C)N(Cc1ccc(Cl)c(Cl)c1)S(=O)(=O)CCNC1CCCC1	i	i	i	i
Cc1nc(N)sc1-c1nnc(SCC(=O)Nc2ccccc2C(F)(F)F)n1C	i	i	i	22790
O=C(Nc1nccs1)C1CC(=O)N(c2ccccc2Cl)C1 (stereo not drawn)	i	i	i	23519
O=C1CC(N2CCN(Cc3ccccc3)CC2)C(=O)N1 (stereo not drawn)	i	i	i	i
Cc1ccsc1C1C2=C(CCCC2=O)Nc2ncnn21 (stereo not drawn)	i	i	i	22735
CCOC(=O)c1ccc(S(=O)(=O)Nc2cc(C(C)(C)C)no2)cc1	i	i	i	24179
COc1cccc(C(=O)Cn2c(Br)nc3c2c(=O)n(C)c(=O)n3C)c1	i	i	i	i
O=C1N[C@@H](Cc2ccccc2)C(=O)N1CCN1CCOCC1	i	?	i	22937
CC(=O)NCc1c(Cl)cccc1-n1cccc1	i	?	?	?
CC1(C)CC(=O)CC(C2(O)C(=O)N(Cc3ccccc3)c3ccccc32)O1 (stereo not drawn)	i	i	i	i
O=C(NCCN1CCN(c2ccccc2Cl)CC1)Nc1ccccc1	i	i	i	i
NS(=O)(=O)c1ccc(NC(=O)C(Sc2ccccc2)c2ccccc2)cc1 (stereo not drawn)	i	i	i	i
CCOc1ccc(-c2nnc3n2N=C(c2ccc(OC)cc2)CS3)cc1	i	i	i	19797
Cc1ccc(OC(=O)NC2CCS(=O)(=O)C2)cc1C (stereo not drawn)	i	i	i	23723
CC1(C)OC(=O)N(CC(=O)Nc2ccccc2)C1(C)O (stereo not drawn)	i	i	i	i
Cc1ccc(S(=O)(=O)c2nc(S(C)(=O)=O)sc2N2CCC3(CC2)OCCO3)cc1	i	i	i	i
O=S(CC(O)(c1ccccc1)c1ccccc1)CC(O)(c1ccccc1)c1ccccc1	i	i	i	i
COc1cc(C2NC(=S)NC(c3ccccc3)=C2C(C)=O)cc(Cl)c1OCC(=O)O (stereo not drawn)	i	i	i	23312
SMILES	BoNT F protease	BoNT-A LC inh2	Anthrax LF prot	Bead autofluor
N#Cc1nc(COc2ccc(F)cc2)oc1NCCN1CCOCC1	i	i	i	i
COc1ccccc1/C=C/C(=O)c1ccc(Cl)cc1	i	i	i	24068
COC(=O)C1C(=O)C2=C(CC1C)NC(C)=C(C(=O)OC1CCCC1)C2c1ccc(N(C)C)cc1 (stereo not drawn)	i	i	i	i
CN(C(=O)/C(N=Nc1cccc(C(F)(F)F)c1)=C(\O)C(F)(F)F)c1ccccc1	i	i	i	16687
CCOC(=O)C1CCCN(CCCc2ccccc2)C1 (stereo not drawn)	i	i	i	23848!
CC1=NN(c2ccccc2)C(=O)/C1=C/C=C/c1ccccc1	i	i	i	i
Cc1c(NS(=O)(=O)c2ccc(Cl)c(C(=O)OCC(=O)NCc3ccco3)c2)c(=O)n(-c2ccccc2)n1C	i	i	i	i
COc1cccc(C(=O)Nc2ccc(S(=O)(=O)NCc3ccco3)cc2)c1	i	i	i	24328
CC(C)C(c1nnnn1C(C)(C)C)N1CCC(Cc2ccccc2)CC1 (stereo not drawn)	?	?	?	18261
CC1(c2ccccc2)NC(=O)N(CC(=O)N(c2ccccc2)C2CCS(=O)(=O)C2)C1=O (stereo not drawn)	i	i	i	i
CCOC(=O)c1nnc(-c2ccccc2)nc1N1CC(C)OC(C)C1 (stereo not drawn)	i	i	i	i
CCOC(=O)CSc1nnc(CNC(=O)c2ccc(S(=O)(=O)N3CCCCC3)cc2)n1C	i	i	i	20926
NS(=O)(=O)c1cccc(NC(=O)Cn2cnc3ccccc3c2=O)c1	i	i	i	20676
Brc1ccc2nc(C3CCCCC3)c(Cc3ccsc3)n2c1	i	i	i	i
CCc1nc2cc(NC(=O)C3(C)CCCN(C(C)C)C3)ccc2o1 (stereo not drawn)	i	i	i	i
Nc1c(C(O)(C(F)(F)F)C(F)(F)F)ccc2ccccc12	i	i	i	17206
NNc1nc2ccccc2c(=O)n1Cc1ccccc1	i	i	i	i
Cc1ccc(-c2nc(N/N=C/c3ccccc3[N+](=O)[O-])c3ccccc3n2)cc1	i	i	i	16971
COc1cc(/C=C2/SC(=S)N(CC(=O)NC(C)(C)C)C2=O)cc(OC)c1OC	i	31	i	i
CCN(CC)C(=O)C1CCCN(Cc2ccccc2C(F)(F)F)C1 (stereo not drawn)	i	i	i	23390
COC(=O)c1ccc(CNC(=O)/C=C/c2cc([N+](=O)[O-])ccc2OC(F)F)cc1	i	i	i	19547
C=Cc1ccc(Cn2nc(-c3ccc(C)cc3)ccc2=O)cc1	i	i	i	i
Cc1noc(C)c1C(=O)Nc1nc2ccc(Cl)cc2s1	i	i	i	i
Cc1cc(OCC(=O)Nn2cnnc2)ccc1Br	i	i	i	i
O=C(N/C(=C/c1ccc(F)cc1)C(=O)N1CCOCC1)c1ccccc1	?	?	?	30895
SMILES	BoNT F protease	BoNT-A LC inh2	Anthrax LF prot	Bead autofluor
Cc1ccc(C)c(N(C)C(=O)CCS(=O)(=O)c2cccc3nonc23)c1	i	i	i	i
c1ccc2[nH]c(CN3CCCCCC3)nc2c1	i	i	i	20479
CCOC(=O)/C(=C\C=C1/Sc2cc(OCC)c(OCC)cc2N1CC)C(C)=O	49	i	i	33036
CN1CCN(c2ccc(NC(=O)c3ccc(-c4ccc(Cl)cc4)o3)cc2)CC1	i	i	i	i
COCC(=O)NCc1ccc2c(c1)OCO2	i	i	i	22350
CCN1CCN(C(c2cccs2)C(C)NC(=O)c2cccc(OC)c2)CC1 (stereo not drawn)	i	i	i	i
CCOc1ccc(NC(=O)CSc2nc3[nH]ncc3c(=O)n2-c2ccccc2OC)cc1	i	i	i	i
COc1ccc(C2C(=O)N(CCc3ccccc3)CC(=O)N2C2CCCCC2)cc1 (stereo not drawn)	i	i	i	25113
CC(=O)c1c(C(C)=O)c(C)n(-c2ccc(C(=O)O)cc2)c1C	i	i	i	i
COCCn1c(SCC(=O)N(C(C)C)C(C)C)nnc1-c1cc2ccccc2cc1O	i	?	i	23496
Cc1ccc(OCC(=O)NNC(=O)CSc2ncc(C#N)c(N)n2)cc1	i	i	i	i
COc1ccccc1NC(=O)NNC(=O)c1ccc2ccccc2c1O	i	i	i	i
Cc1ccc(NC(=O)CSc2nccn2Cc2ccccc2)cc1C	i	i	i	i
